These results are taken from PubChem BioAssay AID488969 (Vanderbilt High Throughput Screening Facility, 2010).

Over roughly 110,000 compounds, “z-score” has its median near -0.1; the highest 2% begin near 2. The sample holds the highest values, similar compounds and a random draw of the others, so the mix is not that of the screen. Calls of active or inactive are those of the source.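 Rule for the calls: active = z-score in the third read window above 3 or below -3; inactive = the rest.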

The test deals with Metabotropic glutamate receptor 8 (Rattus norvegicus) (UniProt P70579). Nature of the test: rat mGluR8 modulators via GIRK flux, primary screen, cell-based, thallium flux, HTS (AID 488969). Conditions: HEK293 rat mGluR8, GIRK (G protein-gated inwardly rectifying potassium channel) thallium flux, FluoZin2; at 10 µM; stronger effect = higher value; submaximal glutamate (EC20) added with thallium.
Chain of Metabotropic glutamate receptor 8 (Rattus norvegicus) (P70579 whole entry, looked up): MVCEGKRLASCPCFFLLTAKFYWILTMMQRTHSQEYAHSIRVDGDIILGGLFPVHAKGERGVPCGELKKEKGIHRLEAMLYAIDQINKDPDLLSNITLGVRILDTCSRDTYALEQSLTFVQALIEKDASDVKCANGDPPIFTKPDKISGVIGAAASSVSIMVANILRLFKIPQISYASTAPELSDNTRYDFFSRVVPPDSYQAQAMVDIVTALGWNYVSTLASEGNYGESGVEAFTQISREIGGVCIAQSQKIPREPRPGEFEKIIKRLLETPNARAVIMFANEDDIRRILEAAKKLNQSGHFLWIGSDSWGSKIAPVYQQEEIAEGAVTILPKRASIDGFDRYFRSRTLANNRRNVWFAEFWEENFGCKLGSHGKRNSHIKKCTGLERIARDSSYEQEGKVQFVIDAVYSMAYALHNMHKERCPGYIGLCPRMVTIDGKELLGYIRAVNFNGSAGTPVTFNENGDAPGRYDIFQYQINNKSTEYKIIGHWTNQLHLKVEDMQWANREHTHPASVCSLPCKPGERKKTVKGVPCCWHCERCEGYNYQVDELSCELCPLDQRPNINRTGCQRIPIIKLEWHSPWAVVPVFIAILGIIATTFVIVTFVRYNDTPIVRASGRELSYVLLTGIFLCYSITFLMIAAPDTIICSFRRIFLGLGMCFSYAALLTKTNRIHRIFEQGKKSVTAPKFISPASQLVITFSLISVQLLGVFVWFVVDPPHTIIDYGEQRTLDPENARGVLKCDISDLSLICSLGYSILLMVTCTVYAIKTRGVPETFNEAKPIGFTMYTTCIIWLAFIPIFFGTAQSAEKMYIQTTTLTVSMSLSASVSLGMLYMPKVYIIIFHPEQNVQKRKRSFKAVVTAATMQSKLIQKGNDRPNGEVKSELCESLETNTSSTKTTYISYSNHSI
Consider `CCN(CC)S(=O)(=O)c1csc(C(=O)NC2CCCCC2)c1`, for which the z-score turned out to be 0.101.

Molecule `CCSc1nnc(NC(=O)C(C)Sc2nc3ccccc3[nH]2)s1` (stereo not drawn) had a z-score of 1.73.

Take `COc1ccc(C(=O)Nc2ccc(Oc3ncnc4sc(-c5ccccc5)cc34)cc2)cc1OC`: the z-score is 4.83 (active).

The molecule `O=C(Nc1ccccc1)N1CCOCC1` showed a z-score of -0.206.

In the case of `COc1ccc(CNC(=S)Nc2cccc(C)c2C)cc1`, the z-score amounted to -0.341.

Regarding `COC(=O)COn1c(SC(C)C)nc2ccccc2c1=O`, the z-score was 2.57.

For the molecule `C=CCN1C(=O)/C(=C2/Sc3ccccc3N2C)SC1=Nc1c(C)n[nH]c1C`, the z-score is 3.97 (active).

The molecule `O=C(Nc1ccccc1Oc1ccccc1)c1ccccc1F` had a z-score of -0.161.

On to `COc1ccc(/C=C/C(=O)NC(=S)Nc2cc3oc4ccccc4c3cc2OC)cc1`, for which the z-score came out at 0.0202.

`CC(=O)c1cccc(NC(=S)NC(=O)c2ccccc2Cl)c1` had a z-score of 1.17.

Consider `CCOC(=O)C1=C(C)NC(=O)C(C(N)=O)C12CCCC2` (stereo not drawn), for which the z-score is -0.24.

On to `CC1(C)NC(=O)N(CC(O)COc2ccc(-c3ccccc3)cc2)C1=O` (stereo not drawn), for which the z-score was -0.0166.

Molecule `CC1=NN(C(=S)Nc2ccccc2)C(c2ccccc2)C1` (stereo not drawn) gave a z-score of 0.129.

Turning to `Cc1ccc(CSc2nc3ccncc3[nH]2)cc1`, the z-score turned out to be 2.46.

With `CCCNC(=S)Nc1ccc(Cl)cc1Cl`, the z-score was -0.0325.

With `CN1CCN(C(=O)c2ccc(-c3nn(C)c(=O)c4ccccc34)cc2)CC1`, the z-score was -0.877.

`CC1CCCN(c2nc3ccccc3nc2C(C#N)S(=O)(=O)c2cccs2)C1` (stereo not drawn) came in with a z-score of -1.84.

`CC1CCC(NC(=O)Nc2cccs2)CC1` (stereo not drawn) showed a z-score of 0.643.

For the molecule `Cc1ccc2nc(SCC(=O)Nc3ccc4c(c3)OCCO4)[nH]c2c1`, the z-score is -0.404.

Regarding `COc1ccc2c(=O)c3c(=O)n(Cc4ccco4)c(-c4ccco4)nc3oc2c1`, the z-score turned out to be -0.397.

Molecule `CCNC(=S)NS(=O)(=O)c1ccccc1` showed a z-score of -0.195.

`Cc1ccc2cccc(N=Cc3c(C)[nH]n(-c4ccccc4)c3=O)c2n1` showed a z-score of 0.282.

With `CCOCC(=O)Nc1nnc(C)s1`, the z-score was found to be 1.02.

As for `COc1ccc(C2/C(=C(/O)c3ccccc3)C(=O)C(=O)N2CCO)cc1` (stereo not drawn), the z-score was -0.0153.

`CNc1nc(CCN2C(=O)c3ccccc3C2=O)cs1` yielded a z-score of -0.0681.

`CCCCNC(=S)N(C)/N=C/c1ccc(OCC(=O)Nc2c(C)cc(C)cc2C)c(OC)c1` had a z-score of 0.00502.

Turning to `O=c1[nH]c(CN2CCN(c3ccccc3)CC2)nc2ccccc12`, the z-score was 0.214.

As to `CCCN(CC(=O)Nc1cc(Cl)cc(Cl)c1)CC(=O)Nc1ccc(F)c(F)c1F`, the z-score came out at -0.209.

`COC(=O)c1ccccc1NC(=S)NC(=O)c1ccc2ccccc2c1` registered a z-score of 0.231.

Molecule `Cc1cc(O)c2c(-c3ccccc3)cc(=O)oc2c1` showed a z-score of 2.16.

Consider `O=C(c1cc2sccc2n1Cc1ccc(F)cc1)N1CCCc2ccccc21`, for which the z-score was 0.225.

For the molecule `CC(=O)c1cn(CC(=O)NCc2cccnc2)c2ccccc12`, the z-score was 0.276.

`O=C(N/N=C\c1cc(Br)cs1)C1COc2ccccc2O1` (stereo not drawn) gave a z-score of 2.32.
